This is an account of results in PubChem BioAssay (Tox21).

Results filed as inconclusive are left out. Calls of active or inactive are those of the source. Calls follow the shape of the full dose curve.
% is scaled to controls: 0 for no effect and ±100 for the full control effect; potency is read from the fitted curve at half-maximal effect.

Sequence of 5-hydroxytryptamine receptor 2A (Homo sapiens) (P28223 whole entry, looked up): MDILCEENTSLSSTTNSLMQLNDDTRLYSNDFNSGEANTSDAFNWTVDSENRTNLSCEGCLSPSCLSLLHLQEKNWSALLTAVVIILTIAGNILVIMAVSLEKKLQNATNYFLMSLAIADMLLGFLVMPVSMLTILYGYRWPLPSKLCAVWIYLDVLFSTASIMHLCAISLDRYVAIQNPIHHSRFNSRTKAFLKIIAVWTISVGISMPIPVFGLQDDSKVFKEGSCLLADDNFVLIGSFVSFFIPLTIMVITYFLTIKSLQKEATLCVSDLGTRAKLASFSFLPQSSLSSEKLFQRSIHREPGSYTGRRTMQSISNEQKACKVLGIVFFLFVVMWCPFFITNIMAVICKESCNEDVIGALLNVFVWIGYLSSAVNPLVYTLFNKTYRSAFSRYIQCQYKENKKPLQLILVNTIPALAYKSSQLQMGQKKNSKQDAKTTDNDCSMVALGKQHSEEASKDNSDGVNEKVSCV

The first test has as its target 5-hydroxytryptamine receptor 2A (Homo sapiens) (UniProt P28223). In words: 5-hydroxytryptamine receptor 2A (HTR2A) small molecule antagonists, cell-based qHTS assay (AID 1963586). Also: nearly all actives have a fitted effect of over 45% in size. The settings on record: HTR2A-CHO cells, DOI-induced calcium flux, fluorescence; series mostly up to 61.5 µM; activity, negative = inhibition: at the top concentration. A digest of the protocol:
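Antagonist-mode intracellular calcium assay: DOI (4 nM) added after 5 min compound pre-incubation at room temperature to dye-loaded HTR2A-CHO cells. Fluorescence followed for 3 min, sampled every second.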
In general terms: qHTS replaces the single test concentration by a dilution series.
For `CC(Cl)C(Cl)Cl` (configuration not stated), the “activity, negative = inhibition” value is -14.6% (inactive).
The same measure, in the same setting: the value for `O=C(O)C[C@H](O)C[C@H](O)/C=C/c1c(C2CC2)nc2ccccc2c1-c1ccc(F)cc1` was -9.13% [at 12.7 µM] (inactive); that for `CC(=O)Nc1cccc(C)c1` was 67.1% (inactive); that for `CCCCCCc1ccc(N)cc1` was -17.6% (inactive).
Take `Cc1cc(SC2=C(O)C[C@@](CCc3ccc(N)cc3)(C(C)C)OC2=O)c(C(C)(C)C)cc1CO`: the “activity, negative = inhibition” value was -8.19% (inactive).
For the molecule `CCCCC(CC)CN1C(=O)C2C3C=CC(C3)C2C1=O` (configuration not stated), the “activity, negative = inhibition” value was 70.9% (inactive).
As to `NCCS`, the “activity, negative = inhibition” value is 1.94% [at 28.5 µM] (inactive).
With `CN1CCN(C2Cc3ccccc3Sc3ccc(Cl)cc32)CC1` (configuration not stated), the Potency was 41 nM (active).
With `CCOC(=O)C1=NN(c2ccc(Cl)cc2Cl)C(C)(C(=O)OCC)C1` (configuration not stated), the “activity, negative = inhibition” value was -14.7% (inactive).

The target is the same in a further test. In words: 5-hydroxytryptamine receptor 2A (HTR2A) small molecule agonists, cell-based qHTS assay (AID 1963587). Also: nearly all actives have a fitted effect of over 30% in size. The settings on record: HTR2A-CHO cells, calcium flux fluorescence, agonist mode; series mostly up to 76.8 µM; activation: at the top concentration. A digest of the protocol: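 CHO cells stably expressing human HTR2A, plated 18 h, loaded with calcium dye 1 h at 37 C. Agonist mode: compounds added and intracellular calcium fluorescence recorded kinetically for 2 min at 1 sec intervals.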
Turning to `CN=C(NC#N)Nc1ccc(C2=NNC(=O)CC2C)cc1` (configuration not stated), the “activation” value was 17.7% [at 35.6 µM] (inactive).
The same measure, in the same setting: to `CCN(CC)CCOC(=O)C(Cc1cccc2ccccc12)CC1CCCO1` (configuration not stated) belongs -10.2% [at 35.6 µM] (inactive).
Same read-out and setting: the value for `O=c1[nH]cnc2ccccc12` was -1.78% (inactive); that for `CCCCCCCCCCOc1cc2c(=O)c(C(=O)OCC)c[nH]c2cc1OCC` was 1.5% [at 7.02 µM] (inactive).
With `CCCCOCCOC(=O)COc1ccc(Cl)cc1Cl`, the “activation” value is -1.88% (inactive).
The same measure, in the same setting: to `CC(=O)CC(=O)OC(C)(C)C` belongs -1.55% (inactive); to `CCCC1CCCC(=O)O1` (configuration not stated), 0.749% (inactive); to `CCCCCCCCCOC(=O)c1ccccc1C(=O)OCCCCCCCCC`, 3.62% (inactive).
On the same count and under the same terms, the value for `N#CC1(N)CCCCC1` was 1.44% (inactive); that for `Cc1ccc(-n2nc(C(C)(C)C)cc2NC(=O)Nc2ccc(OCCN3CCOCC3)c3ccccc23)cc1` was -9.44% [at 35.6 µM] (inactive).
As for `CCN(CCCCOC(=O)c1ccc(OC)c(OC)c1)C(C)Cc1ccc(OC)cc1` (configuration not stated), the Potency is 12000 nM (active).
With `C=COCC(C)C`, the “activation” value is 1.34% (inactive).
As for `C=C(C)C(=O)OCCCCCCCCCCOC(=O)C(=C)C`, the “activation” value is -0.415% (inactive).
Turning to `O=C(CCCCCCCCc1cccnc1)N1CCC(C=C(c2ccccc2)c2ccccc2)CC1`, the “activation” value was 0.616% (inactive).
Consider `O=C1CCCN1CCO`, for which the “activation” value was 2% (inactive).
As for `N=C(N)c1ccc(OCCCOc2ccc(C(=N)N)cc2)cc1`, the “activation” value was -3.47% [at 35.6 µM] (inactive).
The same measure, in the same setting: to `COCCCCCCCCOCCC[Si](C)(O[Si](C)(C)C)O[Si](C)(C)C` belongs 1.02% (inactive); to `CCOC(=N)CC(=O)OCC`, -0.259% (inactive); to `Oc1ccc2c(c1)CCC2`, -2.34% (inactive).
Take `CC(C)(C)c1nnc(NS(=O)(=O)c2ccccc2)s1`: the “activation” value was 4.38% [at 35.6 µM] (inactive).
Still for that read-out and setting: to `O=C(O)Cc1csc(-c2ccc(Cl)cc2)n1` belongs -5.14% [at 35.6 µM] (inactive); to `CCOC(=O)Nc1ccc(NCc2ccc(F)cc2)nc1N`, -2.46% [at 35.6 µM] (inactive); to `CC(Cl)C(Cl)Cl` (configuration not stated), 0.36% (inactive).
Take `O=C(O)C[C@H](O)C[C@H](O)/C=C/c1c(C2CC2)nc2ccccc2c1-c1ccc(F)cc1`: the activation was -5.4% [at 15.9 µM] (inactive).
Regarding `CCCCCCc1ccc(N)cc1`, the “activation” value was 19.6% (inactive).
As for `O=C=Nc1cccc(C(F)(F)F)c1`, the “activation” value was -0.591% (inactive).
As for `Cc1cc(SC2=C(O)C[C@@](CCc3ccc(N)cc3)(C(C)C)OC2=O)c(C(C)(C)C)cc1CO`, the “activation” value was 0.806% (inactive).
Same read-out and setting: the value for `CCCCC(CC)CN1C(=O)C2C3C=CC(C3)C2C1=O` (configuration not stated) was 12.6% (inactive); that for `O=S1(=O)CC(Cl)(Cl)C(Cl)(Cl)C1` was 1.13% (inactive); that for `CCOC(=O)C1=NN(c2ccc(Cl)cc2Cl)C(C)(C(=O)OCC)C1` (configuration not stated) was 13.4% (inactive).

The target of the next test is Muscarinic acetylcholine receptor M1 (Homo sapiens) (UniProt P11229). In words: Cholinergic receptor muscarinic 1 (CHRM1) small molecule antagonists, cell-based qHTS assay (AID 1963588). Also: nearly all actives have a fitted effect of over 40% in size. The settings on record: CHRM1-CHO antagonist mode, calcium flux fluorescence; series mostly up to 61.5 µM; activity, negative = inhibition: at the top concentration. A digest of the protocol: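 CHRM1-CHO calcium-flux assay, antagonist mode. Cells were seeded 18 h, dye-loaded 1 h at 37 C and given compound for 5 min at RT, then acetylcholine was added at 50nM. FDSS fluorescence was read 3 min; 15 concentrations, three runs.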
Sequence of Muscarinic acetylcholine receptor M1 (Homo sapiens) (P11229 whole entry, looked up): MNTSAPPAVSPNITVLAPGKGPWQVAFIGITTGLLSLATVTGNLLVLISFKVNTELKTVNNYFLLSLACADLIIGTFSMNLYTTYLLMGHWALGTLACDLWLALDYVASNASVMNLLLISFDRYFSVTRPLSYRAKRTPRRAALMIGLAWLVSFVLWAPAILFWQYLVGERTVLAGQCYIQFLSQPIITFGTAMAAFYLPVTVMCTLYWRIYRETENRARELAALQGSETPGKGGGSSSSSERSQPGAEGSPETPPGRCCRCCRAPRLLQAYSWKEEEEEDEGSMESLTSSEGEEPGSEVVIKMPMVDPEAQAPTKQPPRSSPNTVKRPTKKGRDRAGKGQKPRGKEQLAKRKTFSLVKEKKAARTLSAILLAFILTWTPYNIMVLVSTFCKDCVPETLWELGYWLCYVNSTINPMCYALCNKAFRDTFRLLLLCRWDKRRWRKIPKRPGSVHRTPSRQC
Consider `CN=C(NC#N)Nc1ccc(C2=NNC(=O)CC2C)cc1` (configuration not stated), for which the “activity, negative = inhibition” value is 9.05% [at 28.3 µM] (inactive).
As for `CCN(CC)CCOC(=O)C(Cc1cccc2ccccc12)CC1CCCO1` (configuration not stated), the “activity, negative = inhibition” value is -33% [at 28.3 µM] (inactive).
`O=c1[nH]cnc2ccccc12`: the “activity, negative = inhibition” value was -3.28% (inactive).
On to `CCCCCCCCCCOc1cc2c(=O)c(C(=O)OCC)c[nH]c2cc1OCC`, for which the activity, negative = inhibition is -9.72% [at 5.58 µM] (inactive).
Turning to `CCC(=O)CC(C)CC` (configuration not stated), the activity, negative = inhibition was -17.2% [at 0.232 µM] (inactive).
Still for that read-out and setting: the value for `CC(=O)CC(=O)OC(C)(C)C` was 8.19% (inactive).
As for `CC(COC(C)(C)C)OCCCO` (configuration not stated), the “activity, negative = inhibition” value was 10.7% (inactive).
Consider `CCCC1CCCC(=O)O1` (configuration not stated), for which the “activity, negative = inhibition” value was -4.8% (inactive).
As for `CCCCCCCCCOC(=O)c1ccccc1C(=O)OCCCCCCCCC`, the “activity, negative = inhibition” value was 32% (inactive).
Turning to `N#CC1(N)CCCCC1`, the “activity, negative = inhibition” value was -13.7% (inactive).
Take `Cc1ccc(-n2nc(C(C)(C)C)cc2NC(=O)Nc2ccc(OCCN3CCOCC3)c3ccccc23)cc1`: the “activity, negative = inhibition” value was -22.8% [at 28.3 µM] (inactive).
As for `CCN(CCCCOC(=O)c1ccc(OC)c(OC)c1)C(C)Cc1ccc(OC)cc1` (configuration not stated), the Potency is 163 nM (active).
On to `C=COCC(C)C`, for which the “activity, negative = inhibition” value is -14% (inactive).
Take `N#CSc1ccc(N)c([N+](=O)[O-])c1`: the “activity, negative = inhibition” value was -6.78% (inactive).
Regarding `C=C(C)C(=O)OCCCCCCCCCCOC(=O)C(=C)C`, the “activity, negative = inhibition” value is 3.21% (inactive).
For `Cc1ccc(C(=O)Oc2ccc(C(O)CNC(C)(C)C)cc2OC(=O)c2ccc(C)cc2)cc1` (configuration not stated), the “activity, negative = inhibition” value is 6.83% [at 28.3 µM] (inactive).
Consider `O=C1CCCN1CCO`, for which the “activity, negative = inhibition” value is -4.42% (inactive).
As for `CCOC(=N)CC(=O)OCC`, the “activity, negative = inhibition” value is 2.84% (inactive).
In the case of `CC(C)(C)c1nnc(NS(=O)(=O)c2ccccc2)s1`, the “activity, negative = inhibition” value is -8.56% [at 28.3 µM] (inactive).
On the same count and under the same terms, the value for `CCCCc1nc2cccnc2n1Cc1ccc(-c2ccccc2-c2nnn[nH]2)cc1` was 74.2% (inactive); that for `O=C(O)Cc1csc(-c2ccc(Cl)cc2)n1` was -3.36% [at 28.3 µM] (inactive).
`CC(Cl)C(Cl)Cl` (configuration not stated): the “activity, negative = inhibition” value was -10.5% (inactive).
`O=C(O)C[C@H](O)C[C@H](O)/C=C/c1c(C2CC2)nc2ccccc2c1-c1ccc(F)cc1`: the activity, negative = inhibition is 7.39% [at 12.6 µM] (inactive).
Consider `CCCCCCc1ccc(N)cc1`, for which the “activity, negative = inhibition” value was -0.533% (inactive).
As for `O=C=Nc1cccc(C(F)(F)F)c1`, the “activity, negative = inhibition” value is 0.794% (inactive).
Consider `NCCS`, for which the “activity, negative = inhibition” value was 0.878% [at 28.3 µM] (inactive).
Consider `O=S1(=O)CC(Cl)(Cl)C(Cl)(Cl)C1`, for which the “activity, negative = inhibition” value is 15.1% (inactive).
As to `CN1CCN(C2Cc3ccccc3Sc3ccc(Cl)cc32)CC1` (configuration not stated), the Potency is 65 nM (active).
